# Results taken from paper PMC8384837, “Expanding the binding specificity for RNA recognition by a PUF domain”.
# Key:
# Test in all cases: yeast three-hybrid, YBZ-1, SC-Leu-His + 0.5 mM 3-AT, 4 days
# Details in all cases: tags: N-Gal4 AD-HA kept; label: inside an RPR1-promoter hybrid RNA with tandem MS2 sites; ssRNA
# PUM1 PUF domain R3-FFS = PUM1 PUF domain R3-FFS (Homo sapiens, UniProt Q14671 828-1176, C935F;R936F;Q939S)
# Outline: (§1)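 Sequencing with Illumina followed PCR amplification of the repeat regions from transformants grown four days on SC-Leu (input) or SC-Leu-His + 0.5 mM 3-AT (selection). The transformants were strain YBZ-1 with a LexA–MS2 coat fusion and a HIS3 reporter, carrying Pumilio-1 PUF domain libraries and matching RNA elements. The interaction score is the log change in variant frequency from input to selection, computed in log2 with a pseudocount of 1 for absent variants.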
# PUM1 PUF domain R3-GRR = PUM1 PUF domain R3-GRR (Homo sapiens, UniProt Q14671 828-1176, C935G;Q939R)
# PUM1 PUF domain R3-GRR, sequence (Q14671 828-1176 C935G/Q939R): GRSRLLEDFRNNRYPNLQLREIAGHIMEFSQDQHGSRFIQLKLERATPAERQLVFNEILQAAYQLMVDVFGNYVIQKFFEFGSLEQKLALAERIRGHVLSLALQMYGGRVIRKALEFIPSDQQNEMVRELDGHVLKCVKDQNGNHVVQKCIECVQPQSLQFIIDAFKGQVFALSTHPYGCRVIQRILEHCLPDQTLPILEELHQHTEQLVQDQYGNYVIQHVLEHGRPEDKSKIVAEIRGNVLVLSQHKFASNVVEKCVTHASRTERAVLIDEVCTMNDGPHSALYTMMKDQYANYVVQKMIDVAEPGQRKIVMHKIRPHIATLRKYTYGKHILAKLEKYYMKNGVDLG
# Outline: as §1
# PUM1 PUF domain R8-TFR = PUM1 PUF domain R8-TFR (Homo sapiens, UniProt Q14671 828-1176, N1122T;Y1123F;Q1126R)
# PUM1 PUF domain R8-TFR, sequence (Q14671 828-1176 N1122T/Y1123F/Q1126R): as the sequence (Q14671 828-1176 C935G/Q939R) above, with G108C, R112Q, N295T, Y296F, Q299R counted along it
# Outline: as §1
# PUM1 PUF domain R1-TGR = PUM1 PUF domain R1-TGR (Homo sapiens, UniProt Q14671 828-1176, S863T;R864G;Q867R)
# PUM1 PUF domain R1-TGR, sequence (Q14671 828-1176 S863T/R864G/Q867R): as the sequence (Q14671 828-1176 C935G/Q939R) above, with S36T, R37G, Q40R, G108C, R112Q counted along it
# Outline: as §1
# PUM1 PUF domain R1-QFR = PUM1 PUF domain R1-QFR (Homo sapiens, UniProt Q14671 828-1176, S863Q;R864F;Q867R)
# PUM1 PUF domain R1-QFR, sequence (Q14671 828-1176 S863Q/R864F/Q867R): as the sequence (Q14671 828-1176 C935G/Q939R) above, with S36Q, R37F, Q40R, G108C, R112Q counted along it
# Outline: as §1
# PUM1 PUF domain R1-KRK = PUM1 PUF domain R1-KRK (Homo sapiens, UniProt Q14671 828-1176, S863K;Q867K)
# PUM1 PUF domain R1-KRK, sequence (Q14671 828-1176 S863K/Q867K): as the sequence (Q14671 828-1176 C935G/Q939R) above, with S36K, Q40K, G108C, R112Q counted along it
# Outline: as §1
# PUM1 PUF domain R8-HFN = PUM1 PUF domain R8-HFN (Homo sapiens, UniProt Q14671 828-1176, N1122H;Y1123F;Q1126N)
# PUM1 PUF domain R8-HFN, sequence (Q14671 828-1176 N1122H/Y1123F/Q1126N): as the sequence (Q14671 828-1176 C935G/Q939R) above, with G108C, R112Q, N295H, Y296F, Q299N counted along it
# Outline: as §1
# PUM1 PUF domain R4-WAS = PUM1 PUF domain R4-WAS (Homo sapiens, UniProt Q14671 828-1176, N971W;H972A;Q975S)
# PUM1 PUF domain R4-WAS, sequence (Q14671 828-1176 N971W/H972A/Q975S): as the sequence (Q14671 828-1176 C935G/Q939R) above, with G108C, R112Q, N144W, H145A, Q148S counted along it
# Outline: as §1
# PUM1 PUF domain R3-SQQ = PUM1 PUF domain R3-SQQ (Homo sapiens, UniProt Q14671 828-1176, C935S;R936Q)
# PUM1 PUF domain R3-SQQ, sequence (Q14671 828-1176 C935S/R936Q): as the sequence (Q14671 828-1176 C935G/Q939R) above, with G108S, R109Q, R112Q counted along it
# Outline: as §1
# PUM1 PUF domain R4-RGG = PUM1 PUF domain R4-RGG (Homo sapiens, UniProt Q14671 828-1176, N971R;H972G;Q975G)
# PUM1 PUF domain R4-RGG, sequence (Q14671 828-1176 N971R/H972G/Q975G): as the sequence (Q14671 828-1176 C935G/Q939R) above, with G108C, R112Q, N144R, H145G, Q148G counted along it
# Outline: as §1
# PUM1 PUF domain R5-RCL = PUM1 PUF domain R5-RCL (Homo sapiens, UniProt Q14671 828-1176, C1007R;R1008C;Q1011L)
# PUM1 PUF domain R5-RCL, sequence (Q14671 828-1176 C1007R/R1008C/Q1011L): as the sequence (Q14671 828-1176 C935G/Q939R) above, with G108C, R112Q, C180R, R181C, Q184L counted along it
# Outline: as §1
# PUM1 PUF domain R5-RGE = PUM1 PUF domain R5-RGE (Homo sapiens, UniProt Q14671 828-1176, C1007R;R1008G;Q1011E)
# PUM1 PUF domain R5-RGE, sequence (Q14671 828-1176 C1007R/R1008G/Q1011E): as the sequence (Q14671 828-1176 C935G/Q939R) above, with G108C, R112Q, C180R, R181G, Q184E counted along it
# Outline: as §1
# PUM1 PUF domain R7-QSG = PUM1 PUF domain R7-QSG (Homo sapiens, UniProt Q14671 828-1176, S1079Q;N1080S;E1083G)
# PUM1 PUF domain R7-QSG, sequence (Q14671 828-1176 S1079Q/N1080S/E1083G): as the sequence (Q14671 828-1176 C935G/Q939R) above, with G108C, R112Q, S252Q, N253S, E256G counted along it
# Outline: as §1
# PUM1 PUF domain R3-YWF = PUM1 PUF domain R3-YWF (Homo sapiens, UniProt Q14671 828-1176, C935Y;R936W;Q939F)
# PUM1 PUF domain R3-YWF, sequence (Q14671 828-1176 C935Y/R936W/Q939F): as the sequence (Q14671 828-1176 C935G/Q939R) above, with G108Y, R109W, R112F counted along it
# Outline: as §1
# PUM1 PUF domain R3-YRD = PUM1 PUF domain R3-YRD (Homo sapiens, UniProt Q14671 828-1176, C935Y;Q939D)
# PUM1 PUF domain R3-YRD, sequence (Q14671 828-1176 C935Y/Q939D): as the sequence (Q14671 828-1176 C935G/Q939R) above, with G108Y, R112D counted along it
# Outline: as §1
# PUM1 PUF domain R4-EWH = PUM1 PUF domain R4-EWH (Homo sapiens, UniProt Q14671 828-1176, N971E;H972W;Q975H)
# PUM1 PUF domain R4-EWH, sequence (Q14671 828-1176 N971E/H972W/Q975H): as the sequence (Q14671 828-1176 C935G/Q939R) above, with G108C, R112Q, N144E, H145W, Q148H counted along it
# Outline: as §1
# PUM1 PUF domain R7-KPL = PUM1 PUF domain R7-KPL (Homo sapiens, UniProt Q14671 828-1176, S1079K;N1080P;E1083L)
# PUM1 PUF domain R7-KPL, sequence (Q14671 828-1176 S1079K/N1080P/E1083L): as the sequence (Q14671 828-1176 C935G/Q939R) above, with G108C, R112Q, S252K, N253P, E256L counted along it
# Outline: as §1
# PUM1 PUF domain R7-RSQ = PUM1 PUF domain R7-RSQ (Homo sapiens, UniProt Q14671 828-1176, S1079R;N1080S;E1083Q)
# PUM1 PUF domain R7-RSQ, sequence (Q14671 828-1176 S1079R/N1080S/E1083Q): as the sequence (Q14671 828-1176 C935G/Q939R) above, with G108C, R112Q, S252R, N253S, E256Q counted along it
# Outline: as §1
# PUM1 PUF domain R2-RKC = PUM1 PUF domain R2-RKC (Homo sapiens, UniProt Q14671 828-1176, N899R;Y900K;Q903C)
# PUM1 PUF domain R2-RKC, sequence (Q14671 828-1176 N899R/Y900K/Q903C): as the sequence (Q14671 828-1176 C935G/Q939R) above, with N72R, Y73K, Q76C, G108C, R112Q counted along it
# Outline: as §1
# PUM1 PUF domain R5-QPI = PUM1 PUF domain R5-QPI (Homo sapiens, UniProt Q14671 828-1176, C1007Q;R1008P;Q1011I)
# PUM1 PUF domain R5-QPI, sequence (Q14671 828-1176 C1007Q/R1008P/Q1011I): as the sequence (Q14671 828-1176 C935G/Q939R) above, with G108C, R112Q, C180Q, R181P, Q184I counted along it
# Outline: as §1
# PUM1 PUF domain R3-FFS, sequence (Q14671 828-1176 C935F/R936F/Q939S): as the sequence (Q14671 828-1176 C935G/Q939R) above, with G108F, R109F, R112S counted along it
sequence,measurement,setting,value
GGCUAGAACUAGUGGAUCCCCCGGCGCCCGGCGGCUCGAGCCCGGGUAAGUGUAAUUAGUCUGCAUGCCGCCGGGCGCCAUGCCUGCAGGUCGACUCUAGAAAACAUG,binding signal,PUM1 PUF domain R3-FFS,5.05 log2 enrichment (interaction score)
same,binding signal,PUM1 PUF domain R3-GRR,2.87 log2 enrichment (interaction score)
GGCUAGAACUAGUGGAUCCCCCGGCGCCCGGCGGCUCGAGCCCGGGUAAGGGUAAAUAGUCUGCAUGCCGCCGGGCGCCAUGCCUGCAGGUCGACUCUAGAAAACAUG,binding signal,PUM1 PUF domain R8-TFR,2.97 log2 enrichment (interaction score)
GGCUAGAACUAGUGGAUCCCCCGGCGCCCGGCGGCUCGAGCCCGGGUAAGUGUAAAUCGUCUGCAUGCCGCCGGGCGCCAUGCCUGCAGGUCGACUCUAGAAAACAUG,binding signal,PUM1 PUF domain R1-TGR,2.65 log2 enrichment (interaction score)
same,binding signal,PUM1 PUF domain R1-QFR,7.18 log2 enrichment (interaction score)
same,binding signal,PUM1 PUF domain R1-KRK,4.04 log2 enrichment (interaction score)
GGCUAGAACUAGUGGAUCCCCCGGCGCCCGGCGGCUCGAGCCCGGGUAAGCGUAAAUAGUCUGCAUGCCGCCGGGCGCCAUGCCUGCAGGUCGACUCUAGAAAACAUG,binding signal,PUM1 PUF domain R8-HFN,3.57 log2 enrichment (interaction score)
same,binding signal,PUM1 PUF domain R8-TFR,4.89 log2 enrichment (interaction score)
GGCUAGAACUAGUGGAUCCCCCGGCGCCCGGCGGCUCGAGCCCGGGUAAGUGUAUAUAGUCUGCAUGCCGCCGGGCGCCAUGCCUGCAGGUCGACUCUAGAAAACAUG,binding signal,PUM1 PUF domain R4-WAS,4.67 log2 enrichment (interaction score)
GGCUAGAACUAGUGGAUCCCCCGGCGCCCGGCGGCUCGAGCCCGGGUAAGUGUAAAUAGUCUGCAUGCCGCCGGGCGCCAUGCCUGCAGGUCGACUCUAGAAAACAUG,binding signal,PUM1 PUF domain R3-SQQ,2.27 log2 enrichment (interaction score)
same,binding signal,PUM1 PUF domain R3-FFS,3.99 log2 enrichment (interaction score)
same,binding signal,PUM1 PUF domain R4-WAS,2.5 log2 enrichment (interaction score)
same,binding signal,PUM1 PUF domain R4-RGG,2.44 log2 enrichment (interaction score)
GGCUAGAACUAGUGGAUCCCCCGGCGCCCGGCGGCUCGAGCCCGGGUAAGUGUCAAUAGUCUGCAUGCCGCCGGGCGCCAUGCCUGCAGGUCGACUCUAGAAAACAUG,binding signal,PUM1 PUF domain R5-RCL,1.64 log2 enrichment (interaction score)
same,binding signal,PUM1 PUF domain R5-RGE,2.34 log2 enrichment (interaction score)
GGCUAGAACUAGUGGAUCCCCCGGCGCCCGGCGGCUCGAGCCCGGGUAAGUUUAAAUAGUCUGCAUGCCGCCGGGCGCCAUGCCUGCAGGUCGACUCUAGAAAACAUG,binding signal,PUM1 PUF domain R7-QSG,2.85 log2 enrichment (interaction score)
GGCUAGAACUAGUGGAUCCCCCGGCGCCCGGCGGCUCGAGCCCGGGUAAGUGUAAGUAGUCUGCAUGCCGCCGGGCGCCAUGCCUGCAGGUCGACUCUAGAAAACAUG,binding signal,PUM1 PUF domain R3-YWF,3.54 log2 enrichment (interaction score)
same,binding signal,PUM1 PUF domain R3-FFS,6.93 log2 enrichment (interaction score)
same,binding signal,PUM1 PUF domain R3-YRD,3.85 log2 enrichment (interaction score)
same,binding signal,PUM1 PUF domain R3-GRR,0.8 log2 enrichment (interaction score)
GGCUAGAACUAGUGGAUCCCCCGGCGCCCGGCGGCUCGAGCCCGGGUAAGUGUACAUAGUCUGCAUGCCGCCGGGCGCCAUGCCUGCAGGUCGACUCUAGAAAACAUG,binding signal,PUM1 PUF domain R4-WAS,3.76 log2 enrichment (interaction score)
same,binding signal,PUM1 PUF domain R4-RGG,1.13 log2 enrichment (interaction score)
same,binding signal,PUM1 PUF domain R4-EWH,2.99 log2 enrichment (interaction score)
GGCUAGAACUAGUGGAUCCCCCGGCGCCCGGCGGCUCGAGCCCGGGUAAGUCUAAAUAGUCUGCAUGCCGCCGGGCGCCAUGCCUGCAGGUCGACUCUAGAAAACAUG,binding signal,PUM1 PUF domain R7-KPL,2.86 log2 enrichment (interaction score)
same,binding signal,PUM1 PUF domain R7-RSQ,2.88 log2 enrichment (interaction score)
GGCUAGAACUAGUGGAUCCCCCGGCGCCCGGCGGCUCGAGCCCGGGUAAGUGUAAAGAGUCUGCAUGCCGCCGGGCGCCAUGCCUGCAGGUCGACUCUAGAAAACAUG,binding signal,PUM1 PUF domain R2-RKC,5.3 log2 enrichment (interaction score)
GGCUAGAACUAGUGGAUCCCCCGGCGCCCGGCGGCUCGAGCCCGGGUAAGUGUAAAUUGUCUGCAUGCCGCCGGGCGCCAUGCCUGCAGGUCGACUCUAGAAAACAUG,binding signal,PUM1 PUF domain R1-TGR,0.64 log2 enrichment (interaction score)
GGCUAGAACUAGUGGAUCCCCCGGCGCCCGGCGGCUCGAGCCCGGGUAAGUGUUAAUAGUCUGCAUGCCGCCGGGCGCCAUGCCUGCAGGUCGACUCUAGAAAACAUG,binding signal,PUM1 PUF domain R5-RCL,2.91 log2 enrichment (interaction score)
same,binding signal,PUM1 PUF domain R5-RGE,0.96 log2 enrichment (interaction score)
same,binding signal,PUM1 PUF domain R5-QPI,3.43 log2 enrichment (interaction score)
